Source: PubChem BioAssay
IL-1B inflam inh – qHTS for Inhibitors of Inflammasome Signaling: IL-1-beta AlphaLISA Primary Screen | THP-1 LPS/ATP IL-1B secretion, AlphaLISA, 16 h; stronger effect = lower value | activity change, % at 57.5 µM | actives 4.7% (n = 360,000); in the data active = activity change below about -50%; inconclusive = mostly about -30% to -49%
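THP-1 cells pretreated 1 hr with compounds (up to 57.5 uM final), then stimulated with LPS (250 ng/mL final) plus ATP (1.25 mM final); secreted IL-1B measured by AlphaLISA after 16 hr, decreased signal indicating inhibition.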
TDP1 cell CPT – qHTS for Inhibitors of human tyrosyl-DNA phosphodiesterase 1 (TDP1): qHTS in cells in presence of CPT | chicken DT40 Tdp1-/-;hTDP1 cells + 20 nM CPT, ATP luminescence, 48 h | actives 12% (n = 420,000) | Potency, µM (highest dose often 46.2 µM), for inactives: at the top dose activity change, negative = growth inhibition, actives largely listed as inhibitors; note: potency is the fitted concentration of half-maximal effect; nearly all actives have a fitted effect of over 55% in size
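Cell growth measured by CellTiter-Glo luminescence after a minimum 48 h, 37 C compound exposure with 20 nM CPT in Tdp1-knockout DT40 cells stably expressing hTDP1, seeded 400/well; qHTS titration format.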
HT1080 IDH1KD tx – qHTS for induction of synthetic lethality in tumor cells producing 2HG: qHTS for the HT-1080-IDH1KD cell line. actives 2% (n = 360,000). HT-1080 IDH1 knockdown viability, ATP luminescence, 48 h. Potency, µM (highest dose often 46.1 µM), without a hit: top-dose activity, negative = toxicity, usual class: cytotoxic;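 note: potency is the fitted concentration of half-maximal effect; 0% = DMSO wells and -100% = cell-free medium wells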
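% activity derives from luminescence (CellTiter-Glo), normalised to DMSO and no-cell wells. HT-1080-IDH1KD cells, 750/well, had 48 h compound exposure at 37 °C.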
HT1080-NT tox – qHTS for induction of synthetic lethality in tumor cells producing 2HG: qHTS for the HT-1080-NT fibrosarcoma cell line. Potency, µM (highest dose often 46.1 µM), without a hit: at the top dose activity, negative = less viability, most hits filed as cytotoxic. HT-1080-NT fibrosarcoma viability, CellTiter-Glo ATP luminescence, 48 h. actives 1.6% (n = 360,000);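 note: NT is the 2HG producing partner of a matched IDH1 knockdown line; potency is the fitted concentration of half-maximal effect; 0% = DMSO-treated cells and -100% = media-only wells without cells; nearly all actives have a fitted effect of over 55% in size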
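Viability by CellTiter-Glo luminescence after 48 h compound exposure at 37C of HT-1080-NT cells (750/well, RPMI, 5% FBS). % activity scaled between DMSO wells and medium-only wells, then curve-fitted and categorized by curve class.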
TDP1 cell noCPT – qHTS for Inhibitors of human tyrosyl-DNA phosphodiesterase 1 (TDP1): qHTS in cells in absence of CPT; DT40 Tdp1-/- hTDP1 cells, no CPT, ATP luminescence, 48 h; Potency, µM (highest dose often 46.2 µM), for the others: top-dose activity change, negative = growth inhibition, actives largely listed as inhibitors; actives 15% (n = 420,000); AID 686978, 2013; note: potency is the fitted concentration of half-maximal effect; nearly all actives have a fitted effect of over 55% in size
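Compound effects on proliferation are scored in DT40 Tdp1-/-;hTDP1 cells in the absence of CPT. ATP levels (CellTiter-Glo luminescence) are recorded after a ≥48 hr, 37 °C incubation.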
* hit, by the source's call; u = inconclusive; x = no result shown; [ ] = dose if it differs, or a comment. Compounds with a hit are over-represented: about 19% of the library has one in this group of screens. Unless noted, calls come from the whole dose curve; as a rule, active = well fitted curve in the direction sought with a large enough effect; inconclusive = small, poorly fitted or top-dose-only effect, or another doubt; inactive = no such curve, though single readings can be large; an effect the other way counts as inactive or inconclusive. Unless noted, % is set by controls: 0 for no effect and ±100 for the full control effect.

SMILES	IL-1B inflam inh	TDP1 cell CPT	HT1080 IDH1KD tx	HT1080-NT tox	TDP1 cell noCPT
COc1ccc(C(C)(NC(C)=O)c2nc(-c3ccccc3OC)cs2)cc1 (stereo unspecified)	-23	18µM*	-25%	0%	12µM*
CCCCNC(=O)c1ccc2c(=O)n(-c3ccccc3)c(=O)[nH]c2c1	x	-24%	x	x	3%
O=C(NCc1ccccc1)C1Cc2c(-c3ccc(Cl)cc3)ccnc2O1 (stereo unspecified)	53	0.65µM*	0.73µM*	u	0.82µM*
Cc1ccc(NS(=O)(=O)c2ccc(NC(=O)N3CCCC3)cc2)cc1C	x	0%	x	x	-16%
Cc1cccc(C(=O)Nc2ccccc2SCC(=O)Nc2ccc(C)c(Cl)c2)c1	3	u	u	-20%	u
CCCN1C(=O)c2[nH]nc(-c3ccccc3O)c2C1c1cccc(OCc2ccccc2)c1 (stereo unspecified)	x	21µM*	x	x	9.2µM*
CC1(C(=O)NS(=O)(=O)Cc2cccc(Cl)c2)CCN1C(=O)C/C=C/c1ccccc1 (stereo unspecified)	11	-8%	29%	2%	-25%
O=C1NC(Cc2ccc(O)cc2)c2nc3cc(F)c(F)cc3c(=O)n2-c2cc3ccccc3cc21 (stereo unspecified)	-28	u	18µM*	u	u
CCc1ccc(C(=O)COC(=O)c2n[nH]c3ccccc23)cc1	-4	-30%	-11%	-22%	-9%
COc1cccc(Cn2c(=O)n(CCc3ccccc3)c(=O)c3c2c2cc(OC)ccc2n3C)c1	x	1%	x	x	-21%
COc1cccc(C2NC(=S)NC3=C2CCc2ccccc23)c1 (stereo unspecified)	9	u	2%	-1%	-26%
CCc1cccc(C)c1NC(=O)CN1CCN(Cc2ccccc2Cl)S1(=O)=O	x	u	x	x	26µM*
Cc1cc(C)c(NC(=O)c2nc3ccccc3nc2N2CCCCC2)c(C)c1	x	u	x	x	26µM*
CCCCCOc1ccc(C(=O)N(Cc2ccccc2)C2CCS(=O)(=O)C2)cc1 (stereo unspecified)	x	u	x	x	21µM*
O=C(Nc1ccc(Cc2ccncc2)cc1)c1ccc(S(=O)(=O)N2CCCC2)cc1	-96*	13µM*	u	-18%	10µM*
Cc1ccc(Cl)cc1N1CCN(C(=O)C2CCN(Cc3nc(-c4cccc(Cl)c4)oc3C)CC2)CC1	x	u	x	x	15µM*
CCN(CC)S(=O)(=O)c1ccc(Cl)c(NC(=O)c2ccccc2C)c1	-1	u	3%	-8%	23µM*
CCOC(=O)C1CCN(c2ccc(-c3cccs3)nn2)CC1	37	u	u	u	u
CC(=O)c1c(C)[nH]c(C(=O)Nc2cccc(S(=O)(=O)N3CCOCC3)c2)c1C	67	u	-1%	9%	u
CC(C)Oc1ccc(C(CC(=O)O)c2ccc(F)cc2)cc1 (stereo unspecified)	19	23%	18%	8%	-2%
CC(Oc1ccc(F)cc1)C(=O)Oc1ccc(N(C)S(=O)(=O)c2ccccc2)cc1 (stereo unspecified)	6	-23%	1%	-4%	-26%
CCC(SC1=Nc2ccccc2C2=NC(CC(C)C)C(=O)N12)C(=O)Nc1ccc2c(c1)OCO2 (stereo unspecified)	-3	u	-23%	-9%	u
COc1ccc([C@H]2C[C@@H](O)[C@H](n3cc(C4CC4)nn3)CN2C(=O)C2CCCCC2)cc1	-12	-24%	-11%	-3%	u
CCC(=O)N1c2ccc(S(=O)(=O)N3CCN(c4ccc([N+](=O)[O-])cc4)CC3)cc2CC1C (stereo unspecified)	5	9.2µM*	6.5µM*	u	7.3µM*
CN1CCC(N(C)C(=O)CCc2nc3ccccc3c(=O)[nH]2)CC1	14	u	4%	2%	-2%
SMILES	IL-1B inflam inh	TDP1 cell CPT	HT1080 IDH1KD tx	HT1080-NT tox	TDP1 cell noCPT
NCCc1nc(-c2ccccc2)cs1	-52*	4%	-13%	-3%	-23%
Cc1ccc(OCc2ccc(C(=O)NCC3CCCO3)cc2)cc1C (stereo unspecified)	3	u	-1%	-4%	u
CCN(CC)CCCNC(=O)c1oc2ccc(S(=O)(=O)N3CC(C)CC(C)C3)cc2c1C (stereo unspecified)	-52*	u	26µM*	u	18µM*
CC(C)CCNC(=S)Nc1ccccn1	7	u	1%	5%	23µM*
CN1/C(=C\C=C(C#N)C#N)C(C)(C)c2ccccc21	19	-7%	-4%	0%	-16%
CC(C)(C)C1CCc2c(C(=O)N/N=C/c3cccs3)csc2C1 (stereo unspecified)	-1	14µM*	13%	7%	u
CCCOc1ccccc1C(=O)N(Cc1ccco1)C1CCS(=O)(=O)C1 (stereo unspecified)	16	u	22%	17%	18µM*
Cc1ccccc1OCC(O)CNC1CCCC1 (stereo unspecified)	11	-1%	-1%	-8%	-6%
O=[N+]([O-])c1cccc(S(=O)(=O)Nc2ccc(S(=O)(=O)N3CCCC3)cc2)c1	21	-27%	-1%	2%	-20%
COc1cccc(CN(C)C(=O)c2ccccc2Sc2ccccc2C#N)c1OC	-1	u	-1%	-20%	u
O=C(NC1CCCCCCC1)c1cc(-c2ccccn2)nc2ccccc12	24	u	23%	15%	18µM*
C1=C\CCC2(OCCO2)C2(CC/1)OCCO2	-2	12%	16%	10%	-3%
CC(=O)Nc1ccc(C(=O)Nc2ccc(S(=O)(=O)N3CCCCC3)cc2)cc1	25	-29%	-19%	7%	-24%
Cc1cc(C)cc(N2C(=O)CSC23C(=O)N(Cc2c(F)cccc2Cl)c2ccccc23)c1 (stereo unspecified)	x	16µM*	x	x	16µM*
O=C(CSCc1cnn(-c2ccccc2)c1-n1cccc1)NCCN1CCOCC1	-1	-14%	0%	-7%	-24%
CN(C)c1ccc(-c2noc(C3CCN(C(=O)Nc4ccc(Cl)cc4)CC3)n2)cc1	-24	u	0%	-2%	u
CC(=O)c1cn(CC(=O)Nc2c(C)cccc2C)c2ccccc12	-15	10µM*	u	-7%	8.2µM*
Cc1ccc(NC2=C/C(=N\S(=O)(=O)c3cccs3)c3ccccc3C2=O)c(C)c1	-97*	2.6µM*	6.5µM*	7.3µM*	2.6µM*
CC(C(=O)NCc1ccco1)n1cc(C(=O)c2ccco2)c2ccccc21 (stereo unspecified)	-14	u	-1%	-3%	u
O=S(=O)(Nc1cccc(-c2ccc3nncn3n2)c1)c1ccc(Cl)s1	14	-3%	-28%	-22%	-21%
CCCCOC(=O)c1ccc(NC(=O)CC2NCCNC2=O)cc1 (stereo unspecified)	x	-4%	x	x	-4%
